Assay outcomes as filed in PubChem.
This is a sample that favours compounds with a hit; in the whole collection about 4.5% have one here.
ssDAF-12 act = activators of S. stercoralis DAF-12 nuclear receptor; HEK293 ssDAF-12/GRIP1 lit1-tk-luc reporter, luminescence; % of 3 µM dafachronic acid response; activation, % at 6.8 µM; 370,000 tested, 1% active; AID 652126;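 active means activation above the mean over all tested compounds plus 3 SD, cut at about 0.9% in these data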;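 further: 0% = DMSO-only wells and 100% = 3 µM delta7-dafachronic acid wells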
hcDAF12 agonist = H. contortus DAF-12 activation, primary screen; activation, % at 6.8 µM; HEK293 hcDAF-12 lit1-tk-luc reporter, luminescence; 0% DMSO, 100% Δ7-dafachronic acid; 370,000 tested, 1.4% active;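 active means activation above the mean of all tested compounds plus 3 SD, cut at about 5.5% in these data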;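 further: 100% = response to 3 µM Δ7-dafachronic acid high control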
GAA850 FXN act = frataxin GAA850 promoter activation; HEK293 lucGAA850 FXN promoter luciferase reporter, 24 h; percent of 10 µM SAHA response; activation, % at 6 µM; 360,000 tested, 0.56% active;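 active means activation above the average of all compounds screened plus 3 SD, cutoff fixed separately per campaign, cut at about 7.5% in these data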;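 further: 0% = DMSO wells and 100% = 10 µM SAHA wells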
DAX1 inh-1 = NR0B1 (DAX1) inhibition; P51843; HEK293 Gal4-DAX1 luciferase reporter, luminescence; inhibition, % at 6.75 µM; 340,000 tested, 0.99% active;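 active means inhibition above the mean over all tested compounds plus 3 SD, cut at about 4.2% in these data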;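 further: 0% = DAX1-transfected cells with DMSO and 100% = empty-vector control cells with DMSO; inhibition shows as a rise in luminescence from relieved DAX1 repression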
Target sequence (P51843 207-470 limits assumed): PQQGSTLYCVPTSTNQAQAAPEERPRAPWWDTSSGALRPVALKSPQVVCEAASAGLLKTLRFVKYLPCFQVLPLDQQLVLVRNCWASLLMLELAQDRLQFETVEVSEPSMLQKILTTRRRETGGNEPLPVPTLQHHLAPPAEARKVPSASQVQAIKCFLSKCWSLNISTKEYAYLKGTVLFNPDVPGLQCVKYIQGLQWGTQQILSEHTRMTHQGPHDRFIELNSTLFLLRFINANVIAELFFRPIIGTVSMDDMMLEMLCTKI
DAX1 inh-2 = inhibitors of DAX1 repression of SF-1 activated StAR promoter. 370,000 tested, 1.1% active. inhibition, % at 6.8 µM. HEK293T StAR-luciferase reporter, SF-1/DAX-1 repression relief;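 active means inhibition above the mean over all tested compounds plus 3 SD, cut at about 3.6% in these data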;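 further: 0% = DAX-1 cells with DMSO and 100% = cells lacking DAX-1 with DMSO; higher inhibition means more luminescence from relief of DAX-1 repression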
hgDAF12 agonist = activates the H. glycines DAF-12 receptor ligand-binding domain. activation, % at 6.8 µM. 370,000 tested, 1.8% active. HEK293 GAL4-hgDAF12 UAS-luciferase reporter, agonist luminescence; normalized to butyrate control. AID 687014;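 active means activation above a cutoff set at the mean of all screened compounds plus 3 SD, cut at about 10% in these data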;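 further: 0% = DMSO wells and 100% = sodium butyrate wells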
Starred values were filed as active, the others as inactive; · = no result shown.

SMILES | ssDAF-12 act | hcDAF12 agonist | GAA850 FXN act | DAX1 inh-1 | DAX1 inh-2 | hgDAF12 agonist
CC1=C(C(=O)OCCc2ccccc2)C(c2ccsc2)NC(=O)N1C (stereo unspecified) | -2 | -4 | 0 | 4.5* | -1 | 1
Cc1nn(-c2ccccc2)c(Cl)c1/C=N/NC(=O)OC(C)(C)C | 0 | -3 | -3 | 0 | 0 | 0
Cc1ccc(NC2c3ccccc3C(=O)N2c2cccnc2)cc1 (stereo unspecified) | -2 | 0 | 2 | 5.5* | 0 | -4
COCC(=O)n1nc(-c2ccccc2)nc1NCc1cccs1 | -1 | 0 | 6 | 5.2* | 2 | 8
Cc1c(C(=O)N/N=C/c2ccccc2Cl)[nH][nH]c1=O | -1 | -1 | · | · | 1 | 6
OC(c1ccccc1)c1nc(-c2cncnc2)cs1 (stereo unspecified) | -1 | -1 | 2 | · | 0 | 1
Cc1oc2cc(OCC(=O)O)ccc2c(=O)c1Oc1ccccc1 | -1 | 0 | 1 | 0 | 0 | 1
CCOc1cc(-c2nnc(-c3ccco3)o2)cc(OCC)c1OCC | -2 | -1 | -3 | 0 | -2 | 0
C/C(=N/NC(=O)CSc1nnc(SCc2ccc(C)cc2)s1)c1cccc(O)c1 | -2 | -3 | · | · | -2 | 0
Cc1cc(OCC(=O)NC(C)(C)C)ccc1Cl | -1 | 1 | 5 | 0 | 1 | 12*
COC(=O)[C@H](C(C)C)N(CCCc1cn(Cc2ccccc2)nn1)S(=O)(=O)c1ccccc1Br | -2 | -4 | · | · | -3 | -5
Cn1c(-c2ncc(F)cc2F)cc2onc(-c3c(F)cccc3Cl)c2c1=O | 1.3* | 9.3* | 2 | 6.4* | 1 | 10
Cc1ccc(-n2c(=O)c3ccc(C(=O)NCc4ccco4)cc3n(Cc3ccccc3C#N)c2=O)cc1 | 0 | -1 | 1 | 0 | 0 | 2
N/C(Cc1ccccc1Sc1ccccc1)=N\O | -2 | -2 | 1 | -2 | 0 | 3
COc1ccc2c(c1OC)C(=O)OC2Nc1nc(-c2cc3cc(Br)ccc3oc2=O)cs1 (stereo unspecified) | -1 | 1 | 4 | 4.8* | 2 | 11*
CN(C)C(=S)c1ccc(N(C)C)cc1 | -2 | -2 | -1 | 0 | 0 | -2
Cc1ccc(C(=O)Nc2c3c(nn2-c2ccccc2)CS(=O)(=O)C3)cc1C | -1 | 5.8* | 0 | 1 | 0 | 0
CNc1nc(-c2ccc3c(c2)CCN3C(=O)c2cccc(F)c2)cs1 | -1 | 0 | -5 | 0 | -1 | 11*
COc1c(Br)cc(Br)cc1C(=O)Nc1ccccc1N1CCCC1 | -1 | 1 | -1 | 1 | 0 | 2
COc1cc(F)ccc1-c1csc(C(NC(C)=O)c2cccc(F)c2)n1 (stereo unspecified) | -1 | 0 | 1 | · | 4.2* | 2
COc1cccc(-c2cc(C(C)=O)c3n(c2=O)CCC3)c1OC | -2 | -1 | · | · | 1 | 0
COCCn1c(C)cc(C(=O)COC(=O)C23CC4CC(CC(O)(C4)C2)C3)c1C | 0 | 5 | -1 | 4 | 4.5* | 8
COc1ccc(/C=C(\NC(=O)c2ccccc2)C(=O)NCCN2CCOCC2)cc1 | 0 | 1 | 0 | -1 | 0 | -1
C=CCN1[C@H](Cc2ccccc2)COc2cc(F)ccc2S1(=O)=O | -2 | -4 | · | · | -1 | 3
COc1cccc(NC(=S)NC(=O)Cc2ccccc2)c1 | -1 | 0 | 4 | 5.6* | 0 | 1
SMILES | ssDAF-12 act | hcDAF12 agonist | GAA850 FXN act | DAX1 inh-1 | DAX1 inh-2 | hgDAF12 agonist
CCOC(=O)C1=NOC(C(C)=O)(C(=O)N2CCOCC2)C1 (stereo unspecified) | 0 | -1 | · | · | 0 | -2
CCOC(=O)c1cn2nc(N3CCCC3)ccc2n1 | 0 | 6.0* | 0 | -2 | 3 | 10
C=CCC1(CC=C)CCCN1C(=O)C1CCC(=O)N(CCc2ccc(OC)cc2)C1 (stereo unspecified) | -1 | 4 | 3 | 2 | 2 | 13*
CC(=O)O[C@H]1CC[C@@]2(C)C(CCC3C2CC[C@]2(C)OC(=O)CCC32)C1 (stereo partly specified) | -1 | -1 | 4 | 5.0* | 1 | 0
O=C(Nc1ccccn1)c1ccc(S(=O)(=O)N2CCCCCC2)cc1 | 0 | 0 | 1 | 1 | 4.3* | 8
CN1C(=O)c2cc(NC(=O)Nc3ccccc3)ccc2OC[C@H]2O[C@@H](CC(=O)NCC(F)(F)F)CC[C@@H]21 | -2 | 2 | · | · | 1 | -1
O=C(CCS(=O)(=O)c1cccs1)NC1CCCCCC1 | 0 | 1 | 5 | 2 | 1 | 12*
